Laboratory results reported in ChEMBL document CHEMBL1201862, “PubChem BioAssay data set” (2004).
In all, about 400,000 compounds went through this assay and about 2,100 (0.53%) were called active. Another 14% or so got no clear call; they are omitted. No rule for the calls is given here. The list comes from a sample in which actives are over-represented; it also holds similar structures and randomly drawn compounds.

What follows are compounds tested against Ataxin-2 (Homo sapiens) (UniProt Q99700) (assay: qHTS for Inhibitors of ATXN expression.).
Ataxin-2 (Homo sapiens), sequence (Q99700 whole entry): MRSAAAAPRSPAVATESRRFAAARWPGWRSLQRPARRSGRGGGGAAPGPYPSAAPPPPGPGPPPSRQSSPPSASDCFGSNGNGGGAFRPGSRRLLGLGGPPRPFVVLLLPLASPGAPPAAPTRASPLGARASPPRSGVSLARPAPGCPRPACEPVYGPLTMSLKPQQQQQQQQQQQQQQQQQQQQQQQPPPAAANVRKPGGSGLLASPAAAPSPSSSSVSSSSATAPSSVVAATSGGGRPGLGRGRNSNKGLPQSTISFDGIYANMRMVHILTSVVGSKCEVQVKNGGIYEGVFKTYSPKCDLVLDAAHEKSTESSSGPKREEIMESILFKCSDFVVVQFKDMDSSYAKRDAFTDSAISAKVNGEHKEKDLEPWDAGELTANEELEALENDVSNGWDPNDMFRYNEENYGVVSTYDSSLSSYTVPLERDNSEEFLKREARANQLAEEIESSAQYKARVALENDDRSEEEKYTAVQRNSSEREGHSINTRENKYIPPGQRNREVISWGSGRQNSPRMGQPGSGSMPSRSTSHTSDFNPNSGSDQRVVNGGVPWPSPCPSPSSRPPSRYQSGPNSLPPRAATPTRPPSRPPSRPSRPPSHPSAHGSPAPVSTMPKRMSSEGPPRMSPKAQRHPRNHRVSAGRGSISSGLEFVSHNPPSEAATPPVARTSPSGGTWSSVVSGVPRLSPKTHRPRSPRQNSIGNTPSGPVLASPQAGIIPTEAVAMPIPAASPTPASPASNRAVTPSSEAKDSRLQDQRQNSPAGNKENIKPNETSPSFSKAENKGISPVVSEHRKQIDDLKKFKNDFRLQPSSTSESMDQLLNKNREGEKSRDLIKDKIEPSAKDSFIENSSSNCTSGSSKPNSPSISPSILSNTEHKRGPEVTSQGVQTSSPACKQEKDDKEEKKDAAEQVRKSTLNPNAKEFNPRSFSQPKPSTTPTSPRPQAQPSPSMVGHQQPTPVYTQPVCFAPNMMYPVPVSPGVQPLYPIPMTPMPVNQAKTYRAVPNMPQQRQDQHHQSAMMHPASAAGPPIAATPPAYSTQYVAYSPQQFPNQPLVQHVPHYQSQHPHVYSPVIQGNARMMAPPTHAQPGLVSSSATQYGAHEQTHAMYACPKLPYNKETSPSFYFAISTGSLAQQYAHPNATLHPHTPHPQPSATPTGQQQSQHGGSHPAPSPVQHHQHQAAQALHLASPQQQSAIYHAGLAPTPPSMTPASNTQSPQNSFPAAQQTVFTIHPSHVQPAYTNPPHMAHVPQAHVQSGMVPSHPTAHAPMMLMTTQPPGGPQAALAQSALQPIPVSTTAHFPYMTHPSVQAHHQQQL
Format: functional
In the case of `COc1ccc(N2C3=C(C(=O)CC(C)(C)C3)C(c3ccccc3OC)C3=C2CC(C)(C)CC3=O)cc1`, the Potency is reported as “inactive”.
With `Cc1ccc(-c2nc3ccccn3c2Nc2ccc3c(c2)OCO3)cc1` the Potency was 35.5 µM (active).
`COc1cc(Cl)cc(/C=N/NC(N)=O)c1O` was tested, and the Potency was “inactive”.
In the case of `C(=C/c1[nH]ccc2c3ccccc3nc1-2)/c1ccc2c(c1)OCO2`, the Potency is reported as “inactive”.
With `O=C(COC(=O)c1c(F)cccc1F)NC(=O)NCc1ccccc1` the Potency was “inactive”.
For `Nc1nc(O)c(CCCOc2ccc(NC(=O)CBr)cc2)c(-c2ccccc2)n1`, the Potency was 25.1 µM (active).
In the case of `CC(=O)Oc1ccc2cc(-c3cccnc3)c(=O)oc2c1`, the Potency is reported as “inactive”.
`Cc1cccc2c3c([nH]c12)C(=O)CC(C)(C)S3` was tested, and the Potency was “inactive”.
With `COc1ccc(CCNC2CCc3ccccc3C2)cc1` (centres undefined) the Potency was “inactive”.
With `N#CCC(=O)Nc1ccc(C(=O)NNC(=O)c2ccccc2-n2cccc2)cc1` the Potency was “inactive”.
`O=S1(=O)C=C(Sc2nc3cc(Cl)ccc3o2)c2ccccc21` was tested, and the Potency was 10 µM (active).
For `Cc1ccc(C(C(=O)NCC2CCCO2)N(C(=O)c2snc(C(N)=O)c2N)c2ccccc2F)o1` (centres undefined), the Potency was “inactive”.
`Cc1ccc(S(=O)(=O)N2CCCCC2)cc1C(=O)Nc1ccc(S(=O)(=O)Nc2ncccn2)cc1` was tested, and the Potency was “inactive”.
`O=C(NCCOc1ccccc1)c1ccccc1Cl` was tested, and the Potency was “inactive”.
For `CCN(CC)C(=O)c1sc2nc(-c3cccs3)cc(-c3ccc(Cl)cc3)c2c1N`, the Potency was “inactive”.
For `O=C1C2C(c3ccccc3)CC=CC2[C@H](c2ccc(C(F)(F)F)cc2)N1Cc1ccccc1` (some centres undefined), the Potency was 15.8 µM (active).
For `CCOC(O)=C(C(C)=N)C1CC(=O)NC1=O` (centres undefined), the Potency was “inactive”.
In the case of `O=C(Nc1ncccn1)c1cccc(Cl)c1`, the Potency is reported as “inactive”.
In the case of `CN1C(=O)c2ccc(N3CCCC3)cc2C1=O`, the Potency is reported as “inactive”.
In the case of `O=c1oc2c(CN3CCCCC3)c(O)ccc2cc1-c1nc2ccccc2[nH]1`, the Potency is reported as “inactive”.
For `CCn1c(=N)c(S(=O)(=O)c2ccccc2)cc2c(=O)n3ccccc3nc21`, the Potency was “inactive”.
With `CCOc1ccc2nc(NCCN=C(S)NCCCN(C)C)c(C#N)cc2c1` the Potency was “inactive”.
For `C=CCn1c(N)c(C(=O)OC(C)(C)C)c2nc3ccccc3nc21`, the Potency was “inactive”.
With `CCOC(=O)c1c(NC(=O)CCl)sc(CN(C)C)c1-c1ccccc1` the Potency was 37.7 µM (active).
In the case of `CCOC(=O)C1CCN(C(=O)c2ccc(CNS(=O)(=O)c3ccc(OC)cc3)cc2)CC1`, the Potency is reported as “inactive”.
`CCc1cc2c(CN3CCN(CCO)CC3)cc(=O)oc2cc1O` was tested, and the Potency was “inactive”.
For `CCCc1nc2ccc(C)cn2c1Cc1ccccc1OC`, the Potency was 39.8 µM (active).
`CCCCn1nnnc1C(c1cc2ccccc2o1)N(CCN(C)C)Cc1ccccc1` (centres undefined) was tested, and the Potency was 28.2 µM (active).
In the case of `Cn1c2ccccc2c2cc(C(=O)NNC(=O)CCl)sc21`, the Potency is reported as 15 µM (active).
